“And” between values parts separate entries of the source, which are not always exact repeats. Identical values can stand only once. The campaign covered roughly 5,500 compounds. About 2,000 (36%) were called active. Another 18% or so got no clear call; they are omitted. No stated cut-off is given here; in the data, active means normalized growth mostly below about 0.91 (no sharp cut-off); inconclusive means no clear call, values can overlap the other calls; inactive means mostly above about 0.92. This is one part of the list.
Test: chemical genetic growth profiling, strain panel (AID 1159580);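 further: tested at 20 µM; growth read once vehicle control cultures reached saturation at 30 °C; 1 = growth at the plate median or of vehicle wells; lower values mean less growth of the strain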
Settings: S. cerevisiae deletion strains, growth OD

Measured: normalized growth

O=c1cccc2n1CC1CC2CN2CCCC[C@@H]12 (some centres undefined)
inactive: locus YAL013W, strain DEP1, active compounds read low 0.999 | locus YAL021C, strain ccr4, active compounds read low 0.999 | locus YAL026C, strain drs2, active compounds read low 0.983 | locus YAL030W, strain snc1, active compounds read low 0.979 | locus YBL061C, strain skt5, active compounds read low 0.983 | locus YBR009C, strain hhf1, active compounds read low 0.947 | locus YBR021W, strain FUR4, active compounds read low 1.01 | locus YBR023C, strain chs3, active compounds read low 0.974 | locus YBR171W, strain sec66, active compounds read low 0.974 | locus YBR229C, strain ROT2, active compounds read low 0.953 | locus YBR231C, strain swc5, active compounds read low 0.97 | locus YBR279W, strain paf1, active compounds read low 0.988 | locus YCL011C, strain gbp2, active compounds read low 0.983 | locus YCL016C, strain dcc1, active compounds read low 0.976 | locus YCL029C, strain bik1, active compounds read low 0.974 | locus YCL061C, strain MRC1, active compounds read low 0.985 | locus YCL069W, strain vba3, active compounds read low 0.98 | locus YCR088W, strain abp1, active compounds read low 0.973 | locus YDL005C, strain med2, active compounds read low 0.982 | locus YDL035C, strain GPR1, active compounds read low 1 | locus YDL040C, strain nat1, active compounds read low 0.961 | locus YDL074C, strain BRE1, active compounds read low 1.01 | locus YDL101C, strain DUN1, active compounds read low 0.992 | locus YDL134C, strain PPH21, active compounds read low 0.989 | locus YDL185W, strain tfp1, active compounds read low 0.971 | locus YDL192W, strain arf1, active compounds read low 0.99 | locus YDR001C, strain nth1, active compounds read low 0.968 | locus YDR069C, strain doa4, active compounds read low 0.982 | locus YDR101C, strain arx1, active compounds read low 1.03 | locus YDR137W, strain rgp1, active compounds read low 0.994 | locus YDR150W, strain NUM1, active compounds read low 0.992 | locus YDR159W, strain sac3, active compounds read low 0.938 | locus YDR162C, strain NBP2, active compounds read low 0.987 | locus YDR195W, strain ref2 0.946 | locus YDR297W, strain sur2, active compounds read low 0.977 | locus YDR318W, strain mcm21, active compounds read low 0.978 | locus YDR334W, strain swr1, active compounds read low 0.978 | locus YDR335W, strain msn5, active compounds read low 0.987 | locus YDR388W, active compounds read low 0.985 | locus YDR392W, strain spt3, active compounds read low 0.876 | locus YDR502C, strain sam2, active compounds read low 0.981 | locus YEL003W, strain gim4, active compounds read low 0.985 | locus YEL037C, strain rad23, active compounds read low 0.983 | locus YEL061C, strain CIN8 (second series), active compounds read low 0.974 | locus YEL061C, strain CIN8, active compounds read low 0.991 | locus YER015W, strain faa2, active compounds read low 0.976 | locus YER016W, strain bim1, active compounds read low 0.971 | locus YER110C, active compounds read low 0.972 | locus YER111C, strain swi4, active compounds read low 0.977 | locus YER155C, strain BEM2 (second series), active compounds read low 0.973 | locus YER155C, strain BEM2, active compounds read low 1 | locus YER167W, strain BCK2, active compounds read low 0.987 | locus YFR010W, strain ubp6, active compounds read low 0.972 | locus YGL078C, strain dbp3, active compounds read low 0.991 | locus YGL086W, strain mad1, active compounds read low 1.04 | locus YGL167C, strain pmr1, active compounds read low 0.968 | locus YGL173C, strain kem1, active compounds read low 0.981 | locus YGL227W, strain vid30, active compounds read low 0.974 | locus YGL240W, strain doc1, active compounds read low 0.962 | locus YGL248W, strain PDE1, active compounds read low 0.986 | locus YGL253W, strain hxk2, active compounds read low 0.982 | locus YGR135W, strain pre9, active compounds read low 0.982 | locus YGR229C, strain SMI1, active compounds read low 0.993 | locus YGR252W, strain gcn5, active compounds read low 0.968 | locus YHR013C, strain ard1, active compounds read low 0.928 | locus YHR027C, strain rpn1, active compounds read low 0.982 | locus YHR030C, strain SLT2, active compounds read low 0.996 and 1.02 | locus YHR079C, strain IRE1 (second series), active compounds read low 0.986 | locus YHR079C, strain IRE1, active compounds read low 1.02 | locus YHR094C, strain hxt1, active compounds read low 0.967 | locus YHR129C, strain ARP1, active compounds read low 0.983 | locus YHR142W, strain chs7, active compounds read low 1 | locus YHR200W, strain rpn10, active compounds read low 0.975 | locus YIL066C, strain RNR3, active compounds read low 0.987 | locus YIL073C, strain SPO22, active compounds read low 0.967 | locus YIL125W, strain kgd1, active compounds read low 0.986 | locus YIR030C, strain dcg1, active compounds read low 0.984 | locus YJL092W, strain hpr5, active compounds read low 0.981 | locus YJL095W, strain BCK1 (second series), active compounds read low 0.978 | locus YJL095W, strain BCK1, active compounds read low 1 and 1.01 | locus YJL115W, strain asf1, active compounds read low 0.988 | locus YJL129C, strain trk1, active compounds read low 0.982 | locus YJL134W, strain LCB3, active compounds read low 0.983 | locus YJL154C, strain vps35, active compounds read low 0.98 | locus YJL164C, strain tpk1, active compounds read low 0.984 | locus YJL166W, strain qcr8, active compounds read low 1.01 | locus YJL168C, strain set2, active compounds read low 0.99 | locus YJL187C, strain SWE1 (second series), active compounds read low 0.995 | locus YJL187C, strain SWE1, active compounds read low 0.99
